Measured values: ChEMBL document CHEMBL1961873, “Compounds: GSK PKIS; Assays: Nanosyn kinase panel” (2012)

How the values were obtained:
[1] = biological target: T1, Tyrosine-protein kinase ITK/TSK (Homo sapiens) (UniProt Q08881); settings: at 1 µM;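 further: values are mean percent inhibition of ITK from the GSK PKIS screen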
T1 sequence (whole entry): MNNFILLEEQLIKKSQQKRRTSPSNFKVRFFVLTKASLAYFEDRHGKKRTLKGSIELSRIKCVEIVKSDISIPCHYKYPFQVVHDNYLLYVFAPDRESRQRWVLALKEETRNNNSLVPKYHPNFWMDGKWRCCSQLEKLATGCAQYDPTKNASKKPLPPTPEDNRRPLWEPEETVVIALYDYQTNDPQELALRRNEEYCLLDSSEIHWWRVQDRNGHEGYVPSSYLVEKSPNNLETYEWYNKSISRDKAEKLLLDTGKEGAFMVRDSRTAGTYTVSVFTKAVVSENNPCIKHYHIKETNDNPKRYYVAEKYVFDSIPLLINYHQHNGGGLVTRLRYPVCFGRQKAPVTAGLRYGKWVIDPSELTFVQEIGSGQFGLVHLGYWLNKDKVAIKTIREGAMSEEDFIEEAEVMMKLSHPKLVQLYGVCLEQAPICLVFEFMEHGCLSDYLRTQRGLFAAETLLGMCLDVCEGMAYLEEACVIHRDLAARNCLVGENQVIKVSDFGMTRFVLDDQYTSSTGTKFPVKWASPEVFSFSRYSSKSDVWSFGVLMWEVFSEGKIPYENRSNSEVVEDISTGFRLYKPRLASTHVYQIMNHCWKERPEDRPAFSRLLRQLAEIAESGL

[2] = biological target: Tyrosine-protein kinase JAK1 (Homo sapiens) (UniProt P23458); settings: at 0.1 µM
[3] = biological target: Tyrosine-protein kinase JAK1 (Homo sapiens) (UniProt P23458); settings: at 1 µM
[4] = biological target: Tyrosine-protein kinase JAK2 (Homo sapiens) (UniProt O60674); settings: at 0.1 µM
[5] = biological target: Tyrosine-protein kinase JAK2 (Homo sapiens) (UniProt O60674); settings: at 1 µM
[6] = biological target: T2, Tyrosine-protein kinase JAK3 (Homo sapiens) (UniProt P52333); settings: at 0.1 µM
T2 sequence (whole entry): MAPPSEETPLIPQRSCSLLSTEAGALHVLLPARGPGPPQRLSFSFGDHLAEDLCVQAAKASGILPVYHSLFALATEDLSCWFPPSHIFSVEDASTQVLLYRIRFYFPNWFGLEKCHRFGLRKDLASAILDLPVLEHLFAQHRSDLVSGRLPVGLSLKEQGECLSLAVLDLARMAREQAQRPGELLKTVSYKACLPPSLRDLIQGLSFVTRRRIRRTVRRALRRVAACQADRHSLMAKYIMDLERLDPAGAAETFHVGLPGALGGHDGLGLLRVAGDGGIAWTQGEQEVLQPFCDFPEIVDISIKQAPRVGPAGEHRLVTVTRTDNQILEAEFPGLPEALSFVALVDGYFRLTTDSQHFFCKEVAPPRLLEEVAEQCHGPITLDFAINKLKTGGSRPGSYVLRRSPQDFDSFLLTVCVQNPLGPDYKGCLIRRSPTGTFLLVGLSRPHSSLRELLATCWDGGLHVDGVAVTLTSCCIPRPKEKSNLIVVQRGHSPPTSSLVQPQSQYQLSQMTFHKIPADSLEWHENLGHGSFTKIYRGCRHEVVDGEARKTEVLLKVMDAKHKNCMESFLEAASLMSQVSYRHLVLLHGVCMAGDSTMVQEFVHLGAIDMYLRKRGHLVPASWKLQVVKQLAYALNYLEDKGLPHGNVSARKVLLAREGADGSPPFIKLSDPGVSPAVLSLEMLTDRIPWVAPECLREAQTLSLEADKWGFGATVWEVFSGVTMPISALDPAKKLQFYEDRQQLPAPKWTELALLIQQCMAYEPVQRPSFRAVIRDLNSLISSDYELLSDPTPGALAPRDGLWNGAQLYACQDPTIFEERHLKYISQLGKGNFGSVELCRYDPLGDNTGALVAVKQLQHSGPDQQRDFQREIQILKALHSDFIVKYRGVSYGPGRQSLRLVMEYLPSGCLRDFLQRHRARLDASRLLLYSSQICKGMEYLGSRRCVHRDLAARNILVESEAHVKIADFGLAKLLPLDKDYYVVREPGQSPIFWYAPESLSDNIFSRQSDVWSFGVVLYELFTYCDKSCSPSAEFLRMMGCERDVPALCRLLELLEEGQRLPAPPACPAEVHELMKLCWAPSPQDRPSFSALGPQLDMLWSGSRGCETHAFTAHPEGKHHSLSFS

[7] = biological target: T2, Tyrosine-protein kinase JAK3 (Homo sapiens); settings: at 1 µM
[8] = biological target: Vascular endothelial growth factor receptor 2 (Homo sapiens) (UniProt P35968); settings: at 0.1 µM
[9] = biological target: Vascular endothelial growth factor receptor 2 (Homo sapiens) (UniProt P35968); settings: at 1 µM
[10] = biological target: Mast/stem cell growth factor receptor Kit (Homo sapiens) (UniProt P10721); settings: at 0.1 µM
[11] = biological target: Mast/stem cell growth factor receptor Kit (Homo sapiens) (UniProt P10721); settings: at 1 µM
[12] = tested on: Mast/stem cell growth factor receptor Kit (Homo sapiens), P10721 [D816V]; settings: at 0.1 µM
[13] = tested on: Mast/stem cell growth factor receptor Kit (Homo sapiens), P10721 [D816V]; settings: at 1 µM
[14] = tested on: Mast/stem cell growth factor receptor Kit (Homo sapiens), P10721 [T670I]; settings: at 0.1 µM
[15] = tested on: Mast/stem cell growth factor receptor Kit (Homo sapiens), P10721 [T670I]; settings: at 1 µM
[16] = tested on: Mast/stem cell growth factor receptor Kit (Homo sapiens), P10721 [V560G]; settings: at 0.1 µM
[17] = tested on: Mast/stem cell growth factor receptor Kit (Homo sapiens), P10721 [V560G]; settings: at 1 µM
[18] = biological target: Tyrosine-protein kinase Lck (Homo sapiens) (UniProt P06239); settings: at 0.1 µM
[19] = biological target: Tyrosine-protein kinase Lck (Homo sapiens) (UniProt P06239); settings: at 1 µM
[20] = biological target: Leukocyte tyrosine kinase receptor (Homo sapiens) (UniProt P29376); settings: at 0.1 µM
Sequence of Leukocyte tyrosine kinase receptor (Homo sapiens) (P29376 whole entry): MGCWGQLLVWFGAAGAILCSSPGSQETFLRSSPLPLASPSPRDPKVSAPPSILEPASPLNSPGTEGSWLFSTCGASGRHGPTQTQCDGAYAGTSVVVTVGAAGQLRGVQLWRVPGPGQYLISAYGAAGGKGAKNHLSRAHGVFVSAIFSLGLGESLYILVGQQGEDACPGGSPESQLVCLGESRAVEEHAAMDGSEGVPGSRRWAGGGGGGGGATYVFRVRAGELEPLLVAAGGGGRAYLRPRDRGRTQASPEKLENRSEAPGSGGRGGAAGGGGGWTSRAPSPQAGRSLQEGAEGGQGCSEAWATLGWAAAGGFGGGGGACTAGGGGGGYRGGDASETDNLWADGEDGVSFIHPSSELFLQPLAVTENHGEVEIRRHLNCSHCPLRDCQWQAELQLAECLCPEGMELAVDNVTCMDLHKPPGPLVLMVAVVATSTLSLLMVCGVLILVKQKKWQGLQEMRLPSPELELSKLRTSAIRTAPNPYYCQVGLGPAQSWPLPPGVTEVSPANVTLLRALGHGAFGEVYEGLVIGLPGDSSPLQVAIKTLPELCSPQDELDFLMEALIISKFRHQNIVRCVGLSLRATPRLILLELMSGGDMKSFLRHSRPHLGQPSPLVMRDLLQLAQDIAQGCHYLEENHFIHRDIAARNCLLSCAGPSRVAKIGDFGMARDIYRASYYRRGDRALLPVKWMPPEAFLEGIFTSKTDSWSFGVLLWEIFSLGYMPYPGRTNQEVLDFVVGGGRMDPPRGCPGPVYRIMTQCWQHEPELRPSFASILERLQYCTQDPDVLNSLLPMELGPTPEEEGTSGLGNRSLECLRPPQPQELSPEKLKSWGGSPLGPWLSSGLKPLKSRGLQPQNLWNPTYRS

Sequence of Mast/stem cell growth factor receptor Kit (Homo sapiens) (P10721 whole entry): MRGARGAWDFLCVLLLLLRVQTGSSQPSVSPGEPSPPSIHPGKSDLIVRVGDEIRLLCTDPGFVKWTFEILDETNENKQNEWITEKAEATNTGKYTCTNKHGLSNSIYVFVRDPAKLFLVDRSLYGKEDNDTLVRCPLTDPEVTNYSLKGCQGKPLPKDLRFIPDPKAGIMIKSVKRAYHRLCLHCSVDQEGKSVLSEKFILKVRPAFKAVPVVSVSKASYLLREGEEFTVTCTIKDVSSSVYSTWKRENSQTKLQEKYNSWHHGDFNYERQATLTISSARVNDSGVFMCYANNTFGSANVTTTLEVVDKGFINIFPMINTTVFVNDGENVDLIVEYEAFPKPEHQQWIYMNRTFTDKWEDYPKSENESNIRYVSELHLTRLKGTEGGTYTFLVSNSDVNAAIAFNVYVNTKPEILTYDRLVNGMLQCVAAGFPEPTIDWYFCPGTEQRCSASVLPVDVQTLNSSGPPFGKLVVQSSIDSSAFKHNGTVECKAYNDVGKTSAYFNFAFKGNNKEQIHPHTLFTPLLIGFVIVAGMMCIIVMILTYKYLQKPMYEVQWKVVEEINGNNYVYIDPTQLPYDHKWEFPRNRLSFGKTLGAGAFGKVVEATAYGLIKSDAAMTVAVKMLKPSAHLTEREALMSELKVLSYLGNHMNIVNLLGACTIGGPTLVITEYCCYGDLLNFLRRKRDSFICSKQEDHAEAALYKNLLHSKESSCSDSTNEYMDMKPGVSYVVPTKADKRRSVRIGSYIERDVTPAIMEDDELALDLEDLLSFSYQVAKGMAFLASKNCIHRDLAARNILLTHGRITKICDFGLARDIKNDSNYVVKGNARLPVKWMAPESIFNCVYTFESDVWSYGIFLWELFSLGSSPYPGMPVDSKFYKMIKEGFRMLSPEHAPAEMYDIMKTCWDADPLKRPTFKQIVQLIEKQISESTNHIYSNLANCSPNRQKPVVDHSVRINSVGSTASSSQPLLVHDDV
Sequence of Tyrosine-protein kinase JAK2 (Homo sapiens) (O60674 whole entry): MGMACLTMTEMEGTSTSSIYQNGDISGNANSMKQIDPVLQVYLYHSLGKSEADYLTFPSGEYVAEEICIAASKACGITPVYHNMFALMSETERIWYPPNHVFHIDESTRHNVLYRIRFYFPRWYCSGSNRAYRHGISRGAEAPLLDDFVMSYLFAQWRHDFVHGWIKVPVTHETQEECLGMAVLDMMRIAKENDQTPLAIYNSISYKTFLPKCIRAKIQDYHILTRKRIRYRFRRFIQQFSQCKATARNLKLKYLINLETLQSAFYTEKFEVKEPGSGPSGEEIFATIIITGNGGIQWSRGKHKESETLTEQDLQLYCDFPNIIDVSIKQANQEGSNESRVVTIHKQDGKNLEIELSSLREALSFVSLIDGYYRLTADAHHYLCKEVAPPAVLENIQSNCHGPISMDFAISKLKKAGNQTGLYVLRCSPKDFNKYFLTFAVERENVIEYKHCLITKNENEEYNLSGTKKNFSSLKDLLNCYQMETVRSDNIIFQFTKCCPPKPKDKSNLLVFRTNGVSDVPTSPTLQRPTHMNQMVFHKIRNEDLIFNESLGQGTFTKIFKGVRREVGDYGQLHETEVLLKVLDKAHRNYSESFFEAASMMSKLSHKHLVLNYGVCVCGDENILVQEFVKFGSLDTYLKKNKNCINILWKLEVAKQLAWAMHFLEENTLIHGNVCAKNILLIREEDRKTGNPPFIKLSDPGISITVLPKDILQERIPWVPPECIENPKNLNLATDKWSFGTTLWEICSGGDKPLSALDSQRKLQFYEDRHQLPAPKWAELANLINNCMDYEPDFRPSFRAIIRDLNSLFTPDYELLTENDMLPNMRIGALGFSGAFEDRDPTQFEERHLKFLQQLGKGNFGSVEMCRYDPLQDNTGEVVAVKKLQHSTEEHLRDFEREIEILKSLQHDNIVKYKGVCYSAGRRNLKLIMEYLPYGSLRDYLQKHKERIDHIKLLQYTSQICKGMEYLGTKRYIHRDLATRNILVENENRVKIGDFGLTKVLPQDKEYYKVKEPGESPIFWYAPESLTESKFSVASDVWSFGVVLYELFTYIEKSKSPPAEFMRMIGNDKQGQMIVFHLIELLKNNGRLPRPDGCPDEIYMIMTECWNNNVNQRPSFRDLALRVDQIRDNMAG
Sequence of Mast/stem cell growth factor receptor Kit (Homo sapiens), P10721 [V560G] (P10721 whole entry V560G): as the sequence (P10721 whole entry) above, with V560G counted along it
Sequence of Mast/stem cell growth factor receptor Kit (Homo sapiens), P10721 [T670I] (P10721 whole entry T670I): as the sequence (P10721 whole entry) above, with T670I counted along it
Sequence of Vascular endothelial growth factor receptor 2 (Homo sapiens) (P35968 whole entry): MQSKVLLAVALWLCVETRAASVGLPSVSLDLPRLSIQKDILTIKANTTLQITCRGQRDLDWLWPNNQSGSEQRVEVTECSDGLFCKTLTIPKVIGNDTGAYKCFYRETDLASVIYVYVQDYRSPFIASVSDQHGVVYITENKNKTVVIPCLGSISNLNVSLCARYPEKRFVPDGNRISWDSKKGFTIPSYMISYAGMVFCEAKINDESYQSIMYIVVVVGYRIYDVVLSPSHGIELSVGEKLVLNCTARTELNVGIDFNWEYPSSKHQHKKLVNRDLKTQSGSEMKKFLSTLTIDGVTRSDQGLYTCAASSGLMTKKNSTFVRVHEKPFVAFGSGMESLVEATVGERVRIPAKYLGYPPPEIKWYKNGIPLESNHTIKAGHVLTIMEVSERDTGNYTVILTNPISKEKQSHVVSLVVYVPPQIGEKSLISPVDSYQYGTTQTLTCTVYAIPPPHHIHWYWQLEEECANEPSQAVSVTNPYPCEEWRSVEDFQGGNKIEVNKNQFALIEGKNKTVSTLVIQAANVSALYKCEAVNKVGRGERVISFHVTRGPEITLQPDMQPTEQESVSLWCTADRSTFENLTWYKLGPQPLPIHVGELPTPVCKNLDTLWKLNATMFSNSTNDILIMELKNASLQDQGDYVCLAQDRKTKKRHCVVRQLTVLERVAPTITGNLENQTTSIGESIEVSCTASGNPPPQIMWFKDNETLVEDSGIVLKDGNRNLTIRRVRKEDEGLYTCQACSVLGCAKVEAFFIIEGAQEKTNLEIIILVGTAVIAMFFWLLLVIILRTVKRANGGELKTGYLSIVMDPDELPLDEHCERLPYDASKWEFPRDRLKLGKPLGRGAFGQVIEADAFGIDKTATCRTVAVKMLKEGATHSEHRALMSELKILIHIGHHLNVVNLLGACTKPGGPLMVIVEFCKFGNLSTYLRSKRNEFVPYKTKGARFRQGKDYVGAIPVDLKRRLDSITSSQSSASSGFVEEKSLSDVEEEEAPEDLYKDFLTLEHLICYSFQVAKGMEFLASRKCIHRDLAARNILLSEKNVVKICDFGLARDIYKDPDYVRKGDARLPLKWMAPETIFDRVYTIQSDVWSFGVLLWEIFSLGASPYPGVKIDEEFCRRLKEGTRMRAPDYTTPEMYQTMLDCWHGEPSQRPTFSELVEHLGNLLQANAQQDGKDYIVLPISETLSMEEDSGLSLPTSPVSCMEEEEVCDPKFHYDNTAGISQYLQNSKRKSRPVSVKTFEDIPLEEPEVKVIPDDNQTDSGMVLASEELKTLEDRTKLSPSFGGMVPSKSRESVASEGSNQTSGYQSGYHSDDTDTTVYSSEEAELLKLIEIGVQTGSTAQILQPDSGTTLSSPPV
Sequence of Mast/stem cell growth factor receptor Kit (Homo sapiens), P10721 [D816V] (P10721 whole entry D816V): as the sequence (P10721 whole entry) above, with D816V counted along it
Sequence of Tyrosine-protein kinase Lck (Homo sapiens) (P06239 2-509 limits assumed): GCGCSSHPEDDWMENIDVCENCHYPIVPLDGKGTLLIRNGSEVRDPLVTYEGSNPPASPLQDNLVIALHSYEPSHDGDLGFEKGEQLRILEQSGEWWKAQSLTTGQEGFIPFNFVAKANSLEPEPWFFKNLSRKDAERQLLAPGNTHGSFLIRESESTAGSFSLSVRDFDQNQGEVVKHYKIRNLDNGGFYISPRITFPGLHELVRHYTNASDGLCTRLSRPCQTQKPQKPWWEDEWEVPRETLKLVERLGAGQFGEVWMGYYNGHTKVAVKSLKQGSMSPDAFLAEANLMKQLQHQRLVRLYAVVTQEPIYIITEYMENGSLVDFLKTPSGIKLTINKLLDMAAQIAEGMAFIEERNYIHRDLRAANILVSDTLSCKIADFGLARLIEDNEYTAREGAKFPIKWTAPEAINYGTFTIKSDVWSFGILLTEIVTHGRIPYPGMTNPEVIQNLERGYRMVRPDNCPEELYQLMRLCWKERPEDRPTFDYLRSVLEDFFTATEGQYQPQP

Row | SMILES | inhibition [1] | inhibition [2] | inhibition [3] | inhibition [4] | inhibition [5] | inhibition [6] | inhibition [7] | inhibition [8] | inhibition [9] | inhibition [10] | inhibition [11] | inhibition [12] | inhibition [13] | inhibition [14] | inhibition [15] | inhibition [16] | inhibition [17] | inhibition [18] | inhibition [19] | inhibition [20]
1 | O=C1NC(=O)C(c2cccc(Cl)c2)=C1Nc1ccc(Cl)c(C(=O)O)c1 | 0.9% | 4.75% | 13.7% | 0.64% | 0.7% | -0.9% | 9.29% | 6.04% | 23.5% | 6.54% | 5.28% | 1.8% | 5.8% | 2.83% | 4.22% | 1% | 6.94% | 1.82% | 0.84% | 2.51%
2 | Cc1nnc(-c2ccc(C)c(-c3ccc(C(=O)NCc4ccc(Cl)cc4)cc3)c2)o1 | -2.86% | 4.61% | 16.9% | 1.06% | 1.06% | -4.26% | -4.85% | 4.61% | 5.62% | 4.95% | 3.81% | 4.88% | 1.51% | 2.49% | 7.38% | -1.65% | -1.05% | -2.94% | -1.25% | 1.83%
3 | Fc1ccc(-c2ncn(C3CCNCC3)c2-c2ccnc(Oc3ccc4c(c3)OCO4)n2)cc1 | 3.21% | 3.3% | 4.29% | 0.42% | 1.47% | -2.3% | -2.01% | 9.3% | 12.5% | 7.99% | 9.68% | 4.71% | 5.2% | 3.24% | 3.64% | -1.09% | -0.53% | 3.98% | 8.64% | 3.89%
4 | Clc1ccc(CNc2nccc(-c3cnn4ncccc34)n2)cc1 | 1.37% | -0.37% | -0.62% | 1.52% | 3.6% | -0.04% | 2.94% | 0.99% | 2.77% | 5% | 19.4% | 0.92% | 5.08% | 1.59% | 6.47% | 3.83% | 7.92% | 2.31% | 2.46% | 0.55%
5 | C#Cc1cccc(Nc2ncnc3ccc(OCCCCNCCS(C)(=O)=O)cc23)c1 | -2.14% | 0.29% | 13.4% | 1% | 0.71% | -4.71% | -3.57% | 14.2% | 19.6% | 4.93% | 7.12% | 5.01% | 8.8% | 1.97% | 9.5% | -0.82% | 4.36% | 0.24% | 13.5% | 5.05%
6 | O=C1Nc2ccc(I)cc2C1=Cc1cc(Br)c(O)c(Br)c1 | 1.44% | 1.44% | 2.67% | 2.54% | 3% | -0.81% | -3.69% | 5.81% | 9.7% | 5.45% | 18.4% | 2.74% | 2.13% | -0.52% | 4.39% | -4.29% | -1.08% | 3.11% | 3.54% | 4.82%
7 | Nc1nccc(-c2c(-c3ccc(F)cc3)ncn2C2CCC(O)CC2)n1 (stereo not given) | 0.63% | -6.08% | -2.41% | -0.54% | -0.27% | 1.29% | 2.69% | 2.29% | 17.2% | -1.79% | 17.1% | -2.57% | 1.44% | -0.22% | -0.69% | 1.44% | 5.14% | 3.6% | 29.2% | -1.37%
8 | O=C(Nc1n[nH]c2nc(-c3ccco3)ccc12)C1CC1 | 2.43% | -0.37% | -0.27% | 0.87% | 2.09% | 0.01% | 2.11% | 7.28% | 14% | 3.39% | 1.57% | -0.41% | 0.03% | 1.03% | 2.02% | 3.13% | 6.74% | 1.24% | 3.59% | 1.06%
9 | O=C(NCC1CC1)c1ccc(-c2cccc(C(=O)NC3CC3)c2)cc1 | 2.71% | 0.26% | -6.93% | 1.73% | 0.94% | -0.66% | 0.07% | 5.99% | 8.55% | 1.06% | 3.45% | 2.24% | -0.44% | 3.77% | -2.45% | 3.49% | 5.84% | 1.74% | 4.51% | 1.6%
10 | COc1cc2ncn(-c3cc(OCc4ccccc4C(F)(F)F)c(C(C)=O)s3)c2cc1OC | 6.89% | 2.15% | 2.47% | 1.06% | -0.01% | -2.98% | -1.59% | 3.96% | 7.57% | 3.46% | 4.53% | 2.21% | 1.58% | 2.81% | 6.12% | -1.46% | 1.6% | 4.22% | 9.66% | 2.03%
11 | CN1CCN(CCCNc2nc3ccc(Oc4ccc(NC(=O)Nc5cc(C(F)(F)F)ccc5F)cc4)cc3[nH]2)CC1 | -1.94% | 6.45% | 1.78% | 3.76% | 6.4% | -2.58% | 0.29% | 38.6% | 71.9% | 48.5% | 91.9% | -2.19% | 0.02% | 11.5% | 70.1% | 31.6% | 76.6% | -1.91% | 7.95% | -0.24%
12 | COc1ccc(C2=C(N3CCc4ccccc43)C(=O)NC2=O)cc1 | 2.26% | 3.92% | 7.64% | 2.9% | 3.26% | -0.7% | 1.63% | 8.98% | 14.5% | 7.63% | 15.1% | 3.56% | 3.25% | 6.38% | 5.55% | 3.19% | 4.55% | 4.42% | 4.16% | 5.23%
13 | CS(=O)(=O)CCNCc1cc(-c2cc3c(Nc4ccc(OCc5cccc(F)c5)c(Cl)c4)ncnc3s2)cs1 | 3.04% | -1.42% | 3.76% | 2.28% | 5.69% | -2.63% | -0.49% | 6.12% | 8.97% | 7.21% | 8.47% | 2.03% | 6.26% | 2.2% | 5.07% | -1.18% | 0.47% | 2.76% | 4.18% | 6.05%
